# Results published in PubChem BioAssay (NCATS).
# Active and inactive are the calls of the source. How the calls were made is not given here.
# Tested on: HIV-1 nucleocapsid protein NCp7 (binding to TG oligonucleotide)
# Assay: HIV Nucleocapsid (AID 346);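 further: potency is for inhibitors that block NC binding and lower polarization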
# Conditions: HIV-1 NC / fluorescein-TGTGTGTG probe, fluorescence polarization
# Experimental: NCGC Assay Overview: HIV-1 nucleocapsid protein (HIV-1 NC) is a small (6.5 kDa) basic zinc-finger protein which participates in packaging of viral genomic RNA. The spacing and metal-chelating residues (3 Cys, 1 His) of the Cys-X2-Cys-X4-His-X4-Cys Zn fingers are conserved among all known retroviruses (J. Med. Chem. 1998, 41, 1371-1381). HIV-1 NC was assayed for its binding to the consensus sequence single-stranded 5'-TGTGTGTG. […] High salt was included to increase the stringency of binding and inhibitor screen. Reducing agents and zinc were present to stabilize the nucleocapsid zinc-finger protein.
# NCGC Assay Protocol Summary: Buffer. Hepes pH 7.5, 250mM NaCl, 1uM ZnCl2. 0.004% polyethylene glycol 20000. TCEP (100 uM) and 2-Mercaptoethanol (5 mM), added fresh the day of the experiment. Reagents/Controls. 10 nM TG4xF only in columns 3 and 4 as negative control. 10 nM TG4xF/100 nM HIV-1 NC in columns 1, 2, 5-48. Titration of control compound NSC-13778 (from 20 mM, then 1:2) pin-transferred to column 2. Assay Steps. Two uL of reagents were dispensed to 1536-well Kalypsys black plates. The plates were centrifuged for 1 min at 1000 rpm. Compounds and controls (20 nL) were transferred via Kalypsys PinTool. The plates were incubated for 1 hr at room temperature, and then read on ViewLux (Perkin-Elmer). High-throughput CCD imager using fluorescein polarization filter set and 45 seconds exposure time.
# Potency means the concentration at half of the fitted maximal effect.
row,Structure (SMILES),Potency
1,COc1ncc2ncc(=O)n(C)c2n1,> 20 µM (inactive)
2,O=S(=O)(c1ccccc1)N1CCC2(CCN(c3ncccn3)CC2)CC1,> 20 µM (inactive)
3,CS(=O)(=O)N1CCC[C@@]2(CCN(c3ncccn3)C2)C1,> 20 µM (inactive)
4,Cc1nc2cnc(Nc3ccccc3)nc2n(C2CC2)c1=O,> 20 µM (inactive)
5,N#Cc1cccc(-c2cncnc2NCc2cccnc2)c1,> 20 µM (inactive)
6,CS(=O)(=O)N1CCC[C@@]2(CCN(c3ccccc3)C2)C1,> 20 µM (inactive)
7,Cc1cccc(CNc2ncnc3ccc(-c4ccc(C(=O)N(C)C)cc4)cc23)c1,> 20 µM (inactive)
8,CC(=O)N1CCC[C@@]2(CCN(c3ccncc3)C2)C1,> 20 µM (inactive)
9,COCCn1c(=O)c(-c2cc(F)cc(F)c2)nc2cncnc21,> 20 µM (inactive)
10,O=c1c(-c2cccc(Cl)c2)nc2cncnc2n1Cc1ccc(F)cc1,> 20 µM (inactive)
11,N#CCCn1c(=O)c(-c2cc(F)cc(F)c2)nc2cnc(Oc3ccccc3)nc21,> 20 µM (inactive)
12,COc1ccccc1-c1cncnc1-n1ccnc1,> 20 µM (inactive)
13,CNc1cc(-c2ccccc2C(F)(F)F)ncn1,> 20 µM (inactive)
14,Cc1cnc(CNc2ncnc3ccc(-c4ccc(C(=O)N(C)C)cc4)cc23)cn1,> 20 µM (inactive)
15,Cc1nc2cnc(OCc3ccccc3)nc2n(CCc2ccccc2)c1=O,> 20 µM (inactive)
16,CCNc1ncc2nc(-c3ccc(OC)cc3)c(=O)n(Cc3cccc(OC)c3)c2n1,4.61 µM (active)
17,O=S(=O)(c1ccccc1)N1CCC2(CCCN(Cc3ccncc3)C2)CC1,> 20 µM (inactive)
18,COCCNc1nc(-c2ccccc2C)nc2ccccc12,> 20 µM (inactive)
19,COc1cccc(Cn2c(=O)c(-c3cccs3)nc3cnc(N(C)C)nc32)c1,> 20 µM (inactive)
20,O=C(c1cnccn1)N1CCC2(CC1)CN(c1ncccn1)C2,> 20 µM (inactive)

row,Structure (SMILES),Potency
1,COc1ccccc1CN1CC[C@@]2(CCCN(C(=O)c3ccncc3)C2)C1,> 20 µM (inactive)
2,COc1cccc(-c2cncnc2Nc2ccc(F)cc2)c1,> 20 µM (inactive)
3,O=C(Nc1cccc(F)c1)N1CCCC2(CCN(C(=O)c3cnccn3)CC2)C1,> 20 µM (inactive)
4,CN1CCN(c2ncc3nc(-c4cn(C)c5ccccc45)c(=O)n(C[C@H]4CCCO4)c3n2)CC1,> 20 µM (inactive)
5,Cc1nc2cncnc2n(-c2ccccc2)c1=O,> 20 µM (inactive)
6,COc1cccc(Cn2c(=O)c(CCc3ccccc3)nc3cnc(N4CCN(C)CC4)nc32)c1,> 4 µM (inactive)
7,c1cncc(CNc2nc(-c3cccnc3)nc3ccccc23)c1,> 20 µM (inactive)
8,N#Cc1cccc(NC(=O)N2CC[C@@]3(CCCN(C(=O)c4cnccn4)C3)C2)c1,> 20 µM (inactive)
9,Cc1cccc(CNc2ncnc3ccc(-c4ccc5c(c4)OCO5)cc23)c1,> 20 µM (inactive)
10,O=C(c1csnn1)N1CCC[C@@]2(CCN(c3cccc(-c4ccccc4)c3)C2)C1,> 20 µM (inactive)
11,Cc1nc2cncnc2n(C2CC2)c1=O,> 20 µM (inactive)
12,COc1cccc(Cn2c(=O)cnc3cnc(OCc4ccccc4)nc32)c1,> 20 µM (inactive)
13,Cc1cnc(CNc2ccnc(-c3ccc(N(C)C)cc3)n2)cn1,> 20 µM (inactive)
14,COc1cccc(Cn2c(=O)c(-c3cccs3)nc3cnc(OC)nc32)c1,> 20 µM (inactive)
15,CC(=O)N1CCC2(CC1)CN(c1ccccc1)C2,> 20 µM (inactive)
16,Cc1noc(C)c1-c1ccc2ncnc(NCc3cccnc3)c2c1,> 20 µM (inactive)
17,CNc1ccnc(-c2ccccc2CN(C)C)n1,> 20 µM (inactive)
18,N#Cc1ccc(CN2CCCC3(CCN(C(=O)c4ccncc4)CC3)C2)cc1,> 20 µM (inactive)
19,COc1ccccc1CN1CCCC2(CCNCC2)C1,> 4 µM (inactive)
20,O=C(c1cnccn1)N1CCC2(CCCN(c3ccccc3)C2)CC1,> 20 µM (inactive)
